# Screening results (PubChem BioAssay)
# Only a selection was taken, and hits are over-represented in it overall.
# aSyn 5UTR act = Activators via SNCA 5'UTR binding, MLPCN | 7.1% of 300,000 active | activity score, % (tested at 7.5 µM), hits read low | alpha-synuclein 5'UTR reporter, activators screen; in the data active = activity score below about -60%
# * hit, by the source's call; + = active, no number.
SMILES,aSyn 5UTR act
NS(=O)(=O)c1ccc(N/C=C\C(=O)c2cccc3ccccc23)cc1,-65.3*
Cc1cc(C)nc(NC(=O)c2ccc3c(c2)OCO3)c1,-94.1*
O=C(Nc1ccccc1)OCCCc1ccccc1,-118.9*
C/C(=N\OC(=O)c1ccc(Cl)cc1)c1sc(-c2ccccc2)nc1C,-123.8*
COc1ccc(-c2ccc(SCC(=O)NCc3ccco3)nn2)cc1,-78.4*
N#Cc1cc2c(nc1SCC(=O)Nc1sc3c(c1C#N)CCC3)CCC2,-140.6*
O=C(N/N=C/c1ccc(OCc2ccccc2)cc1)c1cc[n+](Cc2ccccc2)cc1,-76.6*
O=c1oc2c(CN3CCOCC3)c(O)ccc2c2ccccc12,-71.7*
COc1ccc(C)cc1NC(=O)c1cc2ccccc2o1,-146.8*
Cc1[nH]c2ccccc2c1/C=C/C(=O)c1ccccc1,-63.9*
Brc1ccc(-c2noc(C3CCCCC3)n2)cc1,-143.0*
Nc1cccc(-c2cn3cc(C(F)(F)F)cc(Cl)c3n2)c1,-99.9*
O=C1c2ccccc2CN1c1ccccc1,-107.3*
Cc1ccc(CC(=O)c2ccc(Cl)cc2)cc1,-83.3*
O=C(Nc1ccc2c(c1)CCC2)c1cc2ccccc2o1,-188.1*
CC(Cc1ccccc1)C(=O)NCc1nc2ccccc2s1 (stereo not drawn),-75.3*
CC(=O)Nc1ccccc1C(=O)C(=O)Nc1cccc(Br)c1,-78.8*
O/N=C/c1ccccc1OCc1ccc(Cl)cc1,-98.0*
COc1ccccc1NC(=O)Cn1c(CN2CCCCC2)nc2ccccc2c1=O,-63.4*
C=CCn1cccc(C(=O)Nc2ccc(C)cc2)c1=O,-132.5*
O=C(NCC1CCCO1)c1cc(-c2ccc(F)cc2)no1 (stereo not drawn),-263.6*
Cc1c(OCc2ccccc2)c(=O)ccn1Cc1ccccc1,-110.8*
Clc1ccccc1N=C1NN=C(c2cccs2)CS1,-160.1*
CCOc1ccc(NC(=S)c2ccncc2)cc1,-109.7*
Cc1ccc2c(CNCc3ccco3)cc(=O)oc2c1,-64.9*
SMILES,aSyn 5UTR act
Cc1cccc(NC(=O)c2cc3ccccc3o2)c1,-271.9*
Clc1ccc(-n2nnc(-c3ncc[nH]3)n2)cc1Cl,-170.7*
Cc1cccc(OCC(=O)Nc2ccc(NC(=O)c3ccco3)cc2)c1,-66.5*
NNC(=O)c1cc2sccc2s1,-79.5*
O=C(Nc1ccc(Br)cc1)c1ccc(CSC2=NCCS2)cc1,-132.1*
COc1ccc2cc(CN(CC3CCCO3)S(=O)(=O)c3ccc(C(C)=O)cc3)c(=O)[nH]c2c1 (stereo not drawn),-77.9*
N#Cc1nc(-c2ccc(F)cc2)oc1NCCCn1ccnc1,-90.0*
Cc1cc(NCc2ccccn2)nc2ccccc12,-86.8*
O=c1nc2c(O)cccn2c2c1c(=O)[nH]c1ccccc12,-66.2*
CCc1ccc(N=C2N=C(N)c3ccccc32)cc1,-98.4*
Cc1cc(NCC2CCCCC2)nc2ccccc12,-68.8*
Cc1ccc(-c2nn(-c3ccccc3)cc2C=C2C(=O)CC(C)(C)CC2=O)cc1,-94.0*
CCc1nnc(NC(=O)c2sc3nc4c(cc3c2N)CCCCCC4)s1,-75.4*
O=C(Nc1nc2c(s1)CCc1ccccc1-2)c1ccco1,-140.3*
COc1ccc2ccccc2c1/C=N/Nc1cccc(C(=O)O)c1,-108.4*
CCN(CC)Cc1c(O)ccc2c1O/C(=C\C=C\c1ccccc1)C2=O,-438.5*
CC1CCCC(C)N1C(=O)c1cc(-c2cccs2)on1 (stereo not drawn),-137.0*
O=C(Nc1ccc2c(c1)CCCN2C(=O)c1ccco1)c1cc([N+](=O)[O-])ccc1Cl,-94.0*
CCc1ccc(C(=O)N/N=C/c2ccc(Cl)cc2Cl)nc1,-75.1*
O=[N+]([O-])c1ccc2nc(-c3ccccc3)oc2c1,-224.0*
O=C(NCCc1cccc(Cl)c1)c1cccs1,-115.2*
Cc1ccc(O)c(C(=O)/C=C/c2ccc3c(c2)OCCO3)c1,-82.4*
Cc1ccccc1C(=O)c1cccn1CC(=O)NCc1ccccc1Cl,-99.6*
Cc1cc(NC(=O)c2ccc([N+](=O)[O-])o2)ccc1NC(=O)c1ccco1,-110.4*
Clc1cccc(N/N=C/c2ccc(N3CCOCC3)cc2)c1,-183.1*
SMILES,aSyn 5UTR act
CCC(=O)Nc1ccc(NC(=O)c2cc3ccccc3o2)c(OC)c1,-134.2*
COC(=O)Cc1[nH]n(-c2nc3ccccc3s2)c(=O)c1C(C)=Nc1ccc(C)cc1,97.5
NC(=O)C(C(=O)/C=C/c1ccc(Cl)cc1)=C1SCCS1,-113.7*
O=C(Nc1cccc(Cl)c1)c1csc(-c2ccccc2)n1,-121.0*
CC(C)(C)Nc1nc(-c2ccc3c(c2)CCN3C(=O)C2CC2)cs1,-80.4*
COc1cc(CNCCO)ccc1OCC(=O)Nc1ccc(Br)cc1,-68.9*
O=C(Nc1cccc(-c2cn3ccccc3n2)c1)c1cnccn1,-87.3*
Cn1c2ccccc2c(=O)c2cc(C#Cc3ccccn3)ccc21,-127.0*
COc1ccc(-n2ncc(Cl)c(Cl)c2=O)cc1,-154.5*
O=C(NCCSc1ccccc1)c1ccccc1Cl,-82.3*
COc1ccc(C(=O)Nc2ccc(N3CCN(C)CC3)cc2)cc1OC,-82.1*
Cc1cc(OCc2cc(C(=O)N(C)C(C)c3ccccn3)no2)cc(C)c1Cl (stereo not drawn),-93.0*
Cc1ccc(-n2nc3c(n2)/C(=N/O)CC/C3=N\O)cc1,-89.1*
O=C(Nc1ccc(-c2nc3ccccc3[nH]2)cc1)C1CCCO1 (stereo not drawn),76.7
CCC(=O)n1nc(-c2ccc(Cl)cc2)nc1NCc1ccccc1,-93.3*
O=C(Nc1ncccc1O)c1ccc(S(=O)(=O)Nc2ccccc2)cc1,+
O=C1c2ccccc2NC(c2ccccc2O)N1c1ccc(F)cc1 (stereo not drawn),-97.7*
Cc1c(-c2ccc(Cl)cc2)[n+](=O)c(-c2ccccc2)cn1[O-],-118.3*
COc1ccc(C(=O)Nc2nnc(SCC(=O)Nc3ccc(NC(C)=O)cc3)s2)c(OC)c1,-63.1*
O=C(Nc1nnc(SCc2ccc(F)cc2)s1)c1ccc2ncsc2c1,-99.6*
O=C1/C(=C/c2cccs2)SC(=S)N1CCC(=O)N1CCCCC1CCO (stereo not drawn),-108.5*
CCc1c(C(=O)N/N=C/c2ccc(OCc3ccc(F)cc3)c(OC)c2)nnn1-c1nonc1N,-127.8*
Cc1nn(-c2ccccc2)c(N)c1-c1ccccc1,-72.0*
CCOc1cc(/C=N/Nc2ccc(C(=O)O)cc2)ccc1OC(=O)c1ccccc1C,-90.6*
COc1ccccc1/C=C/C(=O)c1ccc(Cl)cc1,-61.7*
SMILES,aSyn 5UTR act
COc1cc2cc(-c3ccc(O)cc3O)nc(C)c2cc1OC,-115.9*
Cc1[nH]n(-c2cccc(Cl)c2)c(=O)c1C=NCC(C)C,-168.2*
COc1ccc(C(=O)Nc2ccc(N3CCCCC3)cc2)cc1Br,-63.5*
O=C(NCC(c1cccs1)N1CCOCC1)c1ccc(Cl)cc1 (stereo not drawn),-100.1*
CCOc1cccc2sc(N(CCCN(C)C)C(=O)c3ccc(S(=O)(=O)N(CC)Cc4ccccc4)cc3)nc12,70.8
COc1ccc(C(=O)Nc2ccc3[nH]ccc3c2)cc1OC,-134.2*
NC(=O)N/N=C/c1ccc(OCc2cccc(Cl)c2)cc1,-72.8*
CCn1c(SCC(=O)c2ccc(Cl)cc2)nnc1C(C)C,-76.2*
CCOC(=O)C1CCN(Cc2c(O)ccc3ccccc23)CC1,-107.6*
CC(=O)c1ccc(NC(=O)Nc2cccc(Cl)c2)cc1,-82.3*
Fc1ccc(OCc2cc(-c3ccccc3)no2)cc1,-149.5*
COc1cccc(-c2nnc(-c3ccco3)o2)c1,-146.8*
O=C(CCCOc1ccccc1)N1CCCCC1,70.6
Cc1cc(=O)oc2c(C(=O)/C=C\c3cccs3)c(O)ccc12,-89.1*
COc1cc(OC)c(NC(=O)c2ccccc2F)cc1Cl,-121.8*
CC(=O)c1ccc(NC(=O)Nc2ccc3c(c2)nc(C)n3C)cc1,-147.8*
COc1ccc(OCc2cc(C(=O)NCC3CCCCO3)no2)c(Cl)c1 (stereo not drawn),-152.4*
